This is an account of results in the OligoGym collection.
Note: reference of the scale not given here.

One assay addresses C5AR1. Briefly: pooled miR-30 sensor sort-seq; sequence = guide strand. The settings on record: shRNA.
The sequence TAGAAGTTTTATCCACAGGGGT displayed a sensor-assay potency score (higher = more potent) of -0.173.

The sequence TTAGAAGTTTTATCCACAGGGG returned a sensor-assay potency score (higher = more potent) of -0.274.

The sequence TACTTGTCTGTATTCTGAGTTC returned a sensor-assay potency score (higher = more potent) of -0.656.

For TACATATTTTCCAACTTGCCAT, the sensor-assay potency score (higher = more potent) is -0.462.

TAAACACCAGCAGAAAGCGGTC displayed a sensor-assay potency score (higher = more potent) of -1.02.

Turning to ATAGTGTCCACTGTGGAGCGCG, the sensor-assay potency score (higher = more potent) is -0.598.

On to TAACTCACTTACAAGAGCTTAG, for which the sensor-assay potency score (higher = more potent) is -0.132.

As for AAGTGTAACAAATCGTGAGCGT, the sensor-assay potency score (higher = more potent) was -0.136.

In the case of TGAAAGTGTAACAAATCGTGAG, the sensor-assay potency score (higher = more potent) worked out at 0.282.

In the case of TTCTACTTGTCTGTATTCTGAG, the sensor-assay potency score (higher = more potent) came out at 0.386.

For TGATGCTGTACAATGGACGTGA, the sensor-assay potency score (higher = more potent) stood at 0.655.

Regarding TTTTAAGCGAGAATCTTTCTAC, the sensor-assay potency score (higher = more potent) is 0.0632.

The sequence TACTCCTCCCGGACCACCCGGT had a sensor-assay potency score (higher = more potent) of -0.108.

TTCAGTCAACACGTTCCGGAGG returned a sensor-assay potency score (higher = more potent) of -1.26.

For TAAGGTAACACCATCCCACGAA, the sensor-assay potency score (higher = more potent) worked out at 0.399.

The next assay addresses C5orf51. Described as above. The note with it: shRNA.
The sequence TTATTAGTGACATAACATCTGT showed a sensor-assay potency score (higher = more potent) of -0.587.

In the case of TTGTATTCCATTCTTGTTCTTT, the sensor-assay potency score (higher = more potent) was -0.072.

Turning to TTCAATATCAGAACTTCTGTAA, the sensor-assay potency score (higher = more potent) is 0.18.

In turn, TATCTTAATGTAATACCGCTGT displayed a sensor-assay potency score (higher = more potent) of -0.406.

In turn, TTTATCTTCATTACTCACTTGA gave a sensor-assay potency score (higher = more potent) of 1.06.

On to TTAACTGGATAGGACATCGATA, for which the sensor-assay potency score (higher = more potent) is -1.18.

Turning to TATTAGTGACATAACATCTGTA, the sensor-assay potency score (higher = more potent) worked out at 0.937.

With TTGATGGATTTGAACATTCTTT, the sensor-assay potency score (higher = more potent) was -0.74.

Turning to TAGAACATGATTACACAGGATG, the sensor-assay potency score (higher = more potent) was -0.681.

The sequence AAAATCTTCATCTACTAGCTTG had a sensor-assay potency score (higher = more potent) of -0.0873.

Turning to TTAACTAAGTCTAAAAGCCTAG, the sensor-assay potency score (higher = more potent) is -0.498.

As to TTTAGCTGTGTCTAGATCTTGG, the sensor-assay potency score (higher = more potent) is 0.753.

Another assay has as its target C5orf56. The assay is described as above. The note with it: shRNA.
Turning to TTGTTCACTGCTGCATTGCTGC, the sensor-assay potency score (higher = more potent) is -0.868.

For the sequence TTCACTGCTGCATTGCTGCCAT, the sensor-assay potency score (higher = more potent) is -0.146.

In turn, TTGATGACGAGGAAAAAGGAGA gave a sensor-assay potency score (higher = more potent) of -0.938.

In the case of TTTGAAGATTCCCTTGGTGTGT, the sensor-assay potency score (higher = more potent) is -0.413.

The sequence TTCTTTCCAGAATCTTGGCTGT displayed a sensor-assay potency score (higher = more potent) of 0.101.

The sequence TTGAAGATTCCCTTGGTGTGTT returned a sensor-assay potency score (higher = more potent) of 0.717.

For the sequence AATCTTGGCTGTAAGCAGCAGA, the sensor-assay potency score (higher = more potent) is -0.53.

TTTCTTTCCAGAATCTTGGCTG gave a sensor-assay potency score (higher = more potent) of 0.311.

AAAGGAGACATTTCTTTCCAGA gave a sensor-assay potency score (higher = more potent) of -0.416.

As for TTATAAGCTGCATGAGAGCAGG, the sensor-assay potency score (higher = more potent) is -0.803.

In turn, TCCAATAGGCTACAAACTCTGG yielded a sensor-assay potency score (higher = more potent) of -1.19.

Sequence AACACTTGCTGAATAAATGAGT came in with a sensor-assay potency score (higher = more potent) of -0.962.
